# Laboratory results: PubChem BioAssay
# A number with no mark means an inactive call. Calls of active or inactive are those of the source. Unless noted, no stated cut-off is given here; in the data, active means inhibition above about 42%; inactive means the rest.
# Tested on: not listed separately
# Test: StAR promoter reporter inhibitors, counter-screen for LRH-1 inverse agonist project, cell-based, luminescence, high throughput (AID 651611; in the data active means inhibition above about 28%)
# Details: StAR promoter luciferase reporter counterscreen, at 3.6 µM, hits give high values
row,Structure (SMILES),inhibition
1,CC(=O)Nc1ccc(NC(=O)CSc2nnc(-c3cc4ccccc4o3)n2C)cc1,-0.36%
2,Cc1ccc(SCC(=O)Nc2ccc(N3CCOCC3)cc2)c(C)c1,16.4%
3,NC(=S)NNc1cc(Cl)cc(Cl)c1,12.8%
4,CC(=O)c1cccc(NC(=O)c2ccc([N+](=O)[O-])o2)c1,25%
5,O=C(Nc1cccc2ccccc12)c1ccc([N+](=O)[O-])o1,27.4%
6,CC(=O)Nc1cc(-c2cccc(NS(C)(=O)=O)c2)cn2c(-c3ccccc3)cnc12,28% (active)
7,NC(=O)c1oc2ccccc2c1NC(=O)c1ccc([N+](=O)[O-])o1,23.2%
8,CC(CCc1ccccc1)NC(=O)COc1ccc(S(=O)(=O)N2CCOCC2)cc1[N+](=O)[O-] (stereo not given),-7.62%
9,CC(C)=NOc1cc(NC(=O)CCl)cc([N+](=O)[O-])c1,37.5% (active)
10,CCCOc1ccc(NC(=O)CC2C(=O)N(C)C(=S)N2Cc2ccc3c(c2)OCO3)cc1 (stereo not given),6.7%
11,CCOC(=O)c1ccc(NC(=O)CSc2nnc(COc3ccccc3OC)n2C)cc1,-2.53%
12,O=C(COc1ccc(S(=O)(=O)N2CCCC2)cc1Cl)Nc1ccc2c(c1)OCO2,0.49%
13,O=C(N/N=C/c1cc2c3c(c1O)CCCN3CCC2)c1ccccc1O,83.4% (active)
14,COc1cc([N+](=O)[O-])ccc1NC(=O)C[n+]1ccccc1,15.1%
15,O=C(c1ccco1)N1CCCC(N2CCN(c3cccc(C(F)(F)F)c3)CC2)C1 (stereo not given),-1.93%
16,CC(=O)c1ccc(NC(=O)CSC2=NS(=O)(=O)c3cc(Cl)ccc3N2)cc1,7.81%
17,CCOc1ccc(NC(=O)COC(=O)CC2CCCCC2)cc1,9.8%
18,CCOc1ccc(NC(=O)COC(=O)COc2cccc3c2OC(C)(C)C3)cc1,1.8%
19,O=S(=O)(c1ccc(-c2csc(Nc3ccc(F)cc3)n2)cc1)N1CCCC1,15.5%
20,O=C(NCCN1C(=O)S/C(=C\c2ccc(OC(F)F)cc2)C1=O)c1cnccn1,44% (active)

row,Structure (SMILES),inhibition
1,CC(=O)COc1ccc2c(-c3cccc([N+](=O)[O-])c3)cc(=O)oc2c1,7.05%
2,O=C(CSc1ncn[nH]1)Nc1ccc(Cl)c(Cl)c1,18.4%
3,O=C(c1ccc(Oc2ccc([N+](=O)[O-])cc2Cl)cc1)N1CCCC1,6.61%
4,Cc1ccc(C)c(NC(=O)CSc2nnc(-c3n[nH]c4ccccc34)o2)c1,10.3%
5,C=CCn1c(CCNC(=O)c2cccs2)nnc1SCC(=O)Nc1cccc(Cl)c1C,8.38%
6,O=C(CCl)N1CCN(C(=O)C2COc3ccccc3O2)CC1 (stereo not given),18.7%
7,O=C(CCl)NCCN1C(=O)S/C(=C\c2cccnc2)C1=O,10.2%
8,CCOc1ccc(CCNC(=O)COC(=O)c2cc(=O)[nH]c3ccccc23)cc1OCC,8.79%
9,CC(C)C(=O)N1CCN(c2ccc(NC(=O)c3ccc([N+](=O)[O-])o3)cc2)CC1,8.38%
10,COc1ccccc1NC(=O)c1ccc(NC(=O)COC(=O)C(C)C)cc1,12.5%
11,COc1cc(NC(=O)c2ccc([N+](=O)[O-])o2)ccc1NC(=O)c1ccco1,28.8% (active)
12,CN1CCN(/N=C/c2nc(-c3cccc([N+](=O)[O-])c3)n3ccccc23)CC1,-4.33%
13,c1cnn(-c2nc(N3CCOCC3)nc(N3CCOCC3)n2)c1,29.5% (active)
14,CCn1c(SCC(=O)Nc2ccc(N3CCOCC3)cc2)nnc1-c1ccco1,3.02%
15,Cc1cc(OCC(=O)NC2CC2)c2c(C)cc(=O)oc2c1,18.9%
16,COc1ccc(CCNC(=O)COC(=O)C2CC2C)cc1 (stereo not given),3.36%
17,COc1ccc(NC(=O)CN2C(=O)C(C)SC(C)C2=O)c(OC)c1 (stereo not given),4.55%
18,CCOC(=O)CC1CCCCN1C(=O)c1cc(COc2cccc3cnccc23)on1 (stereo not given),39% (active)
19,CC(=O)Nc1ccc(NC(=O)CSc2nnnn2C2CCCCC2)cc1,17%
20,Cn1c2c(c(=O)n(C)c1=O)C(C(F)(F)F)(C(F)(F)F)N=C(CCC1CCCCC1)N2,29.6% (active)

# Target: Nuclear receptor subfamily 5 group A member 2 (Homo sapiens) (UniProt O00482)
# Sequence (O00482 whole entry, looked up): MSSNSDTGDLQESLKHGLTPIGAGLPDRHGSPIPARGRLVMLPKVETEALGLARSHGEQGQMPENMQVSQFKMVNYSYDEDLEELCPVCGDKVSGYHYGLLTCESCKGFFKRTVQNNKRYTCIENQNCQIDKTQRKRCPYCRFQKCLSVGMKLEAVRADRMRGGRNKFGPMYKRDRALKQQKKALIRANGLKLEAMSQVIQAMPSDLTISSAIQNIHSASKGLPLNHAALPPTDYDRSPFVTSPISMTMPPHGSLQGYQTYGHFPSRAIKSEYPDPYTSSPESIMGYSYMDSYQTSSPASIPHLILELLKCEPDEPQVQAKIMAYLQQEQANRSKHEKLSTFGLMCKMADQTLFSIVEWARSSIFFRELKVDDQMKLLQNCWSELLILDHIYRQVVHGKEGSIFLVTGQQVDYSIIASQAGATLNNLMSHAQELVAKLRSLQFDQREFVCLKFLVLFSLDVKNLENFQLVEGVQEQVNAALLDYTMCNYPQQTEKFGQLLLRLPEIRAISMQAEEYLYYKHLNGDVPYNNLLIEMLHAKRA
# Test: LRH-1 (NR5A2) inverse agonists, retest, confirmation, cell-based, luminescence (AID 651613);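 further: HEK293T cells co-transfected with LRH-1 and StAR promoter luciferase reporter; 0% = vehicle wells and 100% = parental cells lacking receptor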
# Details: cell-based LRH-1 luciferase reporter, inverse agonism; at 3.6 µM; hits give high values
row,Structure (SMILES),inhibition
1,CC(=O)Nc1ccc(NC(=O)CSc2nnc(-c3cc4ccccc4o3)n2C)cc1,42.7% (active)
2,Cc1ccc(SCC(=O)Nc2ccc(N3CCOCC3)cc2)c(C)c1,63.3% (active)
3,NC(=S)NNc1cc(Cl)cc(Cl)c1,50.1% (active)
4,CC(=O)c1cccc(NC(=O)c2ccc([N+](=O)[O-])o2)c1,61.7% (active)
5,O=C(Nc1cccc2ccccc12)c1ccc([N+](=O)[O-])o1,68.5% (active)
6,CC(=O)Nc1cc(-c2cccc(NS(C)(=O)=O)c2)cn2c(-c3ccccc3)cnc12,40.4%
7,NC(=O)c1oc2ccccc2c1NC(=O)c1ccc([N+](=O)[O-])o1,67.6% (active)
8,CC(CCc1ccccc1)NC(=O)COc1ccc(S(=O)(=O)N2CCOCC2)cc1[N+](=O)[O-] (stereo not given),35.2%
9,CC(C)=NOc1cc(NC(=O)CCl)cc([N+](=O)[O-])c1,56.3% (active)
10,CCCOc1ccc(NC(=O)CC2C(=O)N(C)C(=S)N2Cc2ccc3c(c2)OCO3)cc1 (stereo not given),57.6% (active)
11,CCOC(=O)c1ccc(NC(=O)CSc2nnc(COc3ccccc3OC)n2C)cc1,40.4%
12,O=C(COc1ccc(S(=O)(=O)N2CCCC2)cc1Cl)Nc1ccc2c(c1)OCO2,50.4% (active)
13,O=C(N/N=C/c1cc2c3c(c1O)CCCN3CCC2)c1ccccc1O,103% (active)
14,COc1cc([N+](=O)[O-])ccc1NC(=O)C[n+]1ccccc1,58.8% (active)
15,O=C(c1ccco1)N1CCCC(N2CCN(c3cccc(C(F)(F)F)c3)CC2)C1 (stereo not given),51% (active)
16,CC(=O)c1ccc(NC(=O)CSC2=NS(=O)(=O)c3cc(Cl)ccc3N2)cc1,43.6% (active)
17,CCOc1ccc(NC(=O)COC(=O)CC2CCCCC2)cc1,44.4% (active)
18,CCOc1ccc(NC(=O)COC(=O)COc2cccc3c2OC(C)(C)C3)cc1,61.5% (active)
19,O=S(=O)(c1ccc(-c2csc(Nc3ccc(F)cc3)n2)cc1)N1CCCC1,66.7% (active)
20,O=C(NCCN1C(=O)S/C(=C\c2ccc(OC(F)F)cc2)C1=O)c1cnccn1,30.1%

row,Structure (SMILES),inhibition
1,CC(=O)COc1ccc2c(-c3cccc([N+](=O)[O-])c3)cc(=O)oc2c1,67.2% (active)
2,O=C(CSc1ncn[nH]1)Nc1ccc(Cl)c(Cl)c1,45.2% (active)
3,O=C(c1ccc(Oc2ccc([N+](=O)[O-])cc2Cl)cc1)N1CCCC1,46.2% (active)
4,Cc1ccc(C)c(NC(=O)CSc2nnc(-c3n[nH]c4ccccc34)o2)c1,58.9% (active)
5,C=CCn1c(CCNC(=O)c2cccs2)nnc1SCC(=O)Nc1cccc(Cl)c1C,57.9% (active)
6,O=C(CCl)N1CCN(C(=O)C2COc3ccccc3O2)CC1 (stereo not given),57.3% (active)
7,O=C(CCl)NCCN1C(=O)S/C(=C\c2cccnc2)C1=O,55.9% (active)
8,CCOc1ccc(CCNC(=O)COC(=O)c2cc(=O)[nH]c3ccccc23)cc1OCC,53.2% (active)
9,CC(C)C(=O)N1CCN(c2ccc(NC(=O)c3ccc([N+](=O)[O-])o3)cc2)CC1,59.5% (active)
10,COc1ccccc1NC(=O)c1ccc(NC(=O)COC(=O)C(C)C)cc1,62.7% (active)
11,COc1cc(NC(=O)c2ccc([N+](=O)[O-])o2)ccc1NC(=O)c1ccco1,62.5% (active)
12,CN1CCN(/N=C/c2nc(-c3cccc([N+](=O)[O-])c3)n3ccccc23)CC1,38.9%
13,c1cnn(-c2nc(N3CCOCC3)nc(N3CCOCC3)n2)c1,63.6% (active)
14,CCn1c(SCC(=O)Nc2ccc(N3CCOCC3)cc2)nnc1-c1ccco1,58% (active)
15,Cc1cc(OCC(=O)NC2CC2)c2c(C)cc(=O)oc2c1,65.5% (active)
16,COc1ccc(CCNC(=O)COC(=O)C2CC2C)cc1 (stereo not given),47.1% (active)
17,COc1ccc(NC(=O)CN2C(=O)C(C)SC(C)C2=O)c(OC)c1 (stereo not given),44% (active)
18,CCOC(=O)CC1CCCCN1C(=O)c1cc(COc2cccc3cnccc23)on1 (stereo not given),58.9% (active)
19,CC(=O)Nc1ccc(NC(=O)CSc2nnnn2C2CCCCC2)cc1,57.9% (active)
20,Cn1c2c(c(=O)n(C)c1=O)C(C(F)(F)F)(C(F)(F)F)N=C(CCC1CCCCC1)N2,41.9% (active)
